Experimental findings from PubChem BioAssay (Tox21) are described below.

Records with an inconclusive call do not appear. Activity calls are given as the source filed them. Calls follow the shape of the dose curve; as a rule, active = well fitted activation curve with a large enough effect in the signal ratio in the repeat runs (not every such curve was filed as active); inconclusive = weak or mixed curves, or effect the other way; inactive = no such curve, though single readings can be large or run the other way; the % refers to the signal ratio.
% is scaled to controls: 0 for no effect and ±100 for the full control effect; potency is read from the fitted curve at half-maximal effect.

In this test the target is Glucocorticoid receptor (Homo sapiens) (UniProt P04150). Briefly: qHTS assay to identify small molecule agonists of the glucocorticoid receptor (GR) signaling pathway (AID 720691). The conditions noted are these: GR-bla HeLa, beta-lactamase reporter ratio, 18 h; activation: at 62.4 µM (top of the series). From the text: U.S. Tox21 Program National Center for Advancing Translational Sciences [NCATS] NIH Chemical Genomics Center [NCGC] U.S. Environmental Protection Agency [EPA] National Institutes of Environmental Health Sciences [NIEHS] National Toxicology Program [NTP] U.S. Food and Drug Administration [FDA] Tox21 Assay Overview: The Glucocorticoid receptor (GR) is one of the members of the nuclear receptor family of ligand-dependent transcription factors. GR plays a critical role in carbohydrate, protein and lipid metabolisms and programmed cell death. CellSensor GR-bla HeLa cell line (Invitrogen) contains a beta-lactamase reporter gene under the control of the glucocorticoid response element stably integrated into HeLa cells, a cervical cancer cell line that expresses glucocorticoid receptor. The activation of the reporter gene under culture conditions can be detected by fluorescence intensity. This cell line has been used to screen the Tox21 10K compound library and to identify the compounds that activate the GR signaling.
Sequence of Glucocorticoid receptor (Homo sapiens) (P04150 whole entry, looked up): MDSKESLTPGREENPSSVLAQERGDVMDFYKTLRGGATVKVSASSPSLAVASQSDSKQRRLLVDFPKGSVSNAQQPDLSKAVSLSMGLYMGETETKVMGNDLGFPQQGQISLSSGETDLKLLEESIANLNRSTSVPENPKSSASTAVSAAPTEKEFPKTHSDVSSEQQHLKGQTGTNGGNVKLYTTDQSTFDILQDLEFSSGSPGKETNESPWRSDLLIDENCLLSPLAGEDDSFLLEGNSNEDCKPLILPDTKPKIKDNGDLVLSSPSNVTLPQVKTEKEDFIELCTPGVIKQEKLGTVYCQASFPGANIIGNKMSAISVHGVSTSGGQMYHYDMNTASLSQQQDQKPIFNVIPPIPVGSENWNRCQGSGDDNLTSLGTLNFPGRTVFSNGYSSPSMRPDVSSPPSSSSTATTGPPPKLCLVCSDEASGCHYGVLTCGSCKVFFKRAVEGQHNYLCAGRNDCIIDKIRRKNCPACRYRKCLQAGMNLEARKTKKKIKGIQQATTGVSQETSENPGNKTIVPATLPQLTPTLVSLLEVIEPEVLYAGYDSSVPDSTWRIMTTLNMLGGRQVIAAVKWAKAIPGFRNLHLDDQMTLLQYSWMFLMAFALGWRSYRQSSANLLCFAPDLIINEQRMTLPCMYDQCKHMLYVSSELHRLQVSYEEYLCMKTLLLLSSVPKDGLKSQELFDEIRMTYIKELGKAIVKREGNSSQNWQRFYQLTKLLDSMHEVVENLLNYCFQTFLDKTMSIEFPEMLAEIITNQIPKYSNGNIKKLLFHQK
Tox21 Assay Protocol Summary: The GR-bla HeLa cells were dispensed at 1500 cells/6 ul/well in 1536-well black wall/clear bottom plates using a Multidrop Combi (ThermoFisher Scientific, Waltham, MA) dispenser. After the assay plates were incubated at a 37 C/5% CO2 incubator for 4 hours, 23 nL of compounds dissolved in DMSO, positive controls or DMSO only was transferred to the assay plate by a pintool station (Kalypsys, San Diego, CA). The plates were incubated at 37 C for 18 hours. After 1 uL of LiveBLAzerTM B/G FRET substrate was added using a Flying Reagent Dispenser (Aurora Discovery, San Diego, CA), the plates were incubated at room temperature for 2 hours, and fluorescence intensity was measured by an Envision plate reader (PerkinElmer, Shelton, CT).
(In general: In qHTS, concentration-response curves come from the screen itself.)
For `CC(C)(C)C1=CC(=O)C=C(C(C)(C)C)C1=O`, the “activation” value was 2.21% (inactive).

As for `C[Si](C)(C)Cl`, the “activation” value was 1.62% (inactive).

Turning to `c1ccc(Nc2cccc3ccccc23)cc1`, the Potency result was “inactive”.

On to `CCCCOC(=O)C(C)CC` (stereo not given), for which the “activation” value is 6.38% (inactive).

Consider `CNCC[C@H](Oc1cccc2ccccc12)c1cccs1`, for which the “activation” value was 12.2% (inactive).

With `CCC(C)c1cc([N+](=O)[O-])cc([N+](=O)[O-])c1OC(=O)OC(C)C` (stereo not given), the “activation” value is -2.15% (inactive).

Take `COc1ccccc1OCCNCC(O)COc1cccc2[nH]c3ccccc3c12` (stereo not given): the “activation” value is -1.97% (inactive).

As for `CC1(C)C(=O)N(Br)C(=O)N1Br`, the “activation” value is -0.0706% (inactive).

With `NCCCCCCNCCCCCCN`, the “activation” value was -1.43% (inactive).

`CCCC(CC)CCCCCCCN` (stereo not given): the “activation” value was -0.231% [at 79.2 µM] (inactive).

Take `Nc1ccc2cc3ccc(N)cc3nc2c1`: the Potency is 6.16 µM (active).

For the molecule `Cc1occc1SSc1ccoc1C`, the “activation” value was -1.64% (inactive).

For `CCCCNc1c(C(=O)OCC)c(C)nc2c1cnn2CC`, the “activation” value was -0.0589% (inactive).

`CSc1c(Cl)c(Cl)c(Cl)c(Cl)c1Cl`: the “activation” value is 1.38% (inactive).

On to `O=Nc1ccc(NO)cc1`, for which the “activation” value was 4.31% [at 79.2 µM] (inactive).

For the molecule `O=C(c1ccccc1)c1cc(Cl)ccc1O`, the “activation” value was -0.329% (inactive).

With `CCN(CC)CCNc1ccc(CO)c2sc3ccccc3c(=O)c12`, the Potency is 19 µM (active).

Regarding `CC1CCCNC1` (stereo not given), the “activation” value is 1.56% (inactive).

As to `O=C1OC(=O)c2cccc3cccc1c23`, the “activation” value is 0.861% [at 79.2 µM] (inactive).

Regarding `CC(=O)Oc1ccc(C2(c3ccc(OC(C)=O)cc3)C(=O)Nc3ccccc32)cc1`, the Potency result was “inactive”.

Turning to `C1CC(COCC2CO2)CCC1COCC1CO1` (stereo not given), the “activation” value was 11.9% (inactive).

Take `NCCCC(O)(P(=O)(O)O)P(=O)(O)O`: the “activation” value was -0.169% (inactive).

In the case of `CC(C)OC(=O)c1cc(C(=O)OC(C)C)cc([N+](=O)[O-])c1`, the “activation” value was -5.27% [at 79.2 µM] (inactive).

Turning to `CCCCCCCCCC(=O)N(C)C`, the “activation” value is 1.37% [at 79.2 µM] (inactive).

`CNC(=S)NN`: the “activation” value was -4.63% (inactive).

With `O=S(=O)(O)CCCN1CCOCC1`, the “activation” value was -0.375% (inactive).

As for `CN1[C@@H]2CC[C@@H]1CC(OC(=O)C(CO)c1ccccc1)C2` (stereo not given in full), the “activation” value is -0.341% (inactive).

For `O=C(O)CCCCCCC(=O)O`, the “activation” value is 0.0893% [at 79.2 µM] (inactive).

As for `S=C(SSSSSSC(=S)N1CCCCC1)N1CCCCC1`, the “activation” value was -0.143% [at 29.2 µM] (inactive).

Consider `Nc1cc(Cl)c([N+](=O)[O-])cc1O`, for which the “activation” value is -4.54% (inactive).

For the molecule `CCN(CC)c1ccc(N)cc1`, the “activation” value is 3.09% [at 79.2 µM] (inactive).

As to `C/C=C/C=N/NC(=O)c1ccncc1`, the “activation” value was -2.23% (inactive).

With `O=C(Oc1ccccc1)c1cccc(C(=O)Oc2ccccc2)c1`, the “activation” value is -6.69% [at 79.2 µM] (inactive).

Turning to `Nc1ncnc2c1ncn2[C@@H]1O[C@H](COP(=O)(O)O)[C@@H](O)[C@H]1O`, the “activation” value is 0.09% (inactive).

Turning to `NC(=O)C(=O)N/N=C/c1ccc([N+](=O)[O-])o1`, the “activation” value was -1.52% (inactive).

Consider `CCCCCCCCCCCCCCCC`, for which the “activation” value is -0.69% (inactive).

For the molecule `CC(O)C#CC(C)O` (stereo not given), the “activation” value was 1.78% (inactive).

Consider `Cc1cccc(Br)c1`, for which the “activation” value is 0.05% [at 79.2 µM] (inactive).

Regarding `CCCCCCCC/C=C/CCCOC(C)=O`, the “activation” value is 6.07% (inactive).

As to `O=C1OC(OC(=O)c2cccnc2Nc2cccc(C(F)(F)F)c2)c2ccccc21` (stereo not given), the “activation” value was -7.26% (inactive).
